This passage reports PBM binding z-score results from the supplement of paper PMC6555819.

For the assay, the system named is PPARg:RXRa 30nM:10nM, anti-RXR (NR concentration 30 nM, RXRa partner concentration 10 nM). As to the kind of experiment: PBM binding z-score (relative to random genomic background probes); higher = stronger binding; sequences stand for … in GC…GCGATTGACAGCGTAGAATGAAGG
The method in brief: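 Ligand-free nuclear receptor dimers were bound for 1 h to custom Agilent 4×180K protein-binding microarrays. Detection used antibodies against each partner (one per run). Binding z-scores rest on regression-normalized fluorescence, with random background probes as the reference.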
Take CCTTGCGGGTCACGAGGTTATAGCACGACGAGCG: the PBM binding z-score amounted to 4.06.
As for TCGAGTAGGTTACCAATGGGGCTTTCAGCTTTCT, the figure is 1.11; as for CGTCCAAGGACAAGGTCAGTGAAAGAGACTCGAA, -0.0239; as for ATCTCTAGGTAAGACTCAGTTCAGAGAAGAACGC, 0.28.
As for TCTTGTAGATCAACAGGAGGTTAAGAAAGATCGA, the figure is 2.19; as for CCAGACAGGTGAGAAGGTAACTCAACCTCGATTA, 0.064.
Take CTACCAAGGTGAGCAAGGTCGTTGATTACTATTC: the PBM binding z-score was -0.319.
The figure for AGTCAAAGTACACTAGGTAACGTAAGATTCAGCT is 0.149; for CGAACTAGGTCAGAAAAGGACAGTGAAGGATGAT it is 1.43; for TCATATAGGTAAATGCTAGCTGAAAGTCCGATCT it is 3.71.
As for TTACTAAGGTGAGCTGAGGTCGTTGATCCAACTC, the figure is 0.174; as for ACTAGCAGGCCAAGTTTGGGTTACTCAAACAAAG, -0.354; as for TTACCAAGGTGAGCTGAGGACGTTGATCCAACTC, -0.263.
In turn, ATCTCTAGGTAAAAGTTCAATGAATCCCGAGGAT showed a PBM binding z-score of 8.81.
As for GTACCAAGGTGAATGGGTCGTTGATGAGTAGGCG, the figure is 0.195; as for CAGCCTAGGTCAGGGCCAGTATCGGAGGAACGTT, -0.713.
Turning to CAAACTAGGTCAGGAGGTCAAAGTCCGCTTCCCG, the PBM binding z-score was 5.95.
As for TAGCCTAGGTCATTCGGGCCAGTATAGTGTCGGC, the figure is -0.0237; as for ACAGACAGGCGAGTGAAGGTAACTCAGCTGGACG, -0.453; as for GGAACCAGGGCATTCGAGTTGATAGCATGGCGAT, -0.134.
The sequence ATATGTAGGTTATCGGGTCAGTCAGTTTGCGCAT yielded a PBM binding z-score of 3.11.
CCTTACGGGTCACTGACAGGTTATATCATTTGGA returned a PBM binding z-score of 1.54.
